According to publication PMC5540273 (PLoS ONE, 2017):

Assays:
Conditions in all cases: concentration: 1 μM, replicates: in singlicate; n = 1
CTK = test system: T1, CTK
T1 construct: gene MATK

DAPK1 = test system: DAPK1
DAPK2 = test system: DAPK2
DAPK3 = test system: DAPK3
DCAMKL1 = test system: T2, DCAMKL1
T2 construct: gene DCLK1

DCAMKL2 = test system: T3, DCAMKL2
T3 construct: gene DCLK2

DCAMKL3 = test system: T4, DCAMKL3
T4 construct: gene DCLK3

DDR1 = test system: DDR1
DDR2 = test system: DDR2
DLK = test system: T5, DLK
T5 construct: gene MAP3K12
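Further: KINOMEscan kinase panel screen.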

Row | SMILES | %Inh (CTK) | %Inh (DAPK1) | %Inh (DAPK2) | %Inh (DAPK3) | %Inh (DCAMKL1) | %Inh (DCAMKL2) | %Inh (DCAMKL3) | %Inh (DDR1) | %Inh (DDR2) | %Inh (DLK)
1 | COc1ccc(Nc2nccc(NCCNC(=O)Nc3cc(C)ccc3C)n2)cc1 [GSK1379899] | 4% | 0% | 0% | 0% | 0% | 0% | 0% | 9% | 0% | 10%
2 | COc1ccc(-c2coc3ccc(-c4nnc(C)o4)cc23)cc1 | 0% | 0% | 1% | 0% | 15% | 0% | 13% | 0% | 0% | 0%
3 | COc1cccc(CNC(=O)NC2CCN(c3ccnc(Nc4ccc(F)cc4)n3)C2)c1 (stereo not shown) [GSK1379723] | 22% | 0% | 22% | 7% | 9% | 0% | 0% | 7% | 0% | 0%
4 | COc1cc2ncnc(Nc3cccc(Br)c3)c2cc1OC.Cl [GI230329] | 0% | 0% | 0% | 9% | 25% | 0% | 10% | 63% | 43% | 39%
5 | O=C(Nc1n[nH]c2nc(-c3cccs3)c(Br)cc12)C1CCCC1 [SB-743341] | 49% | 0% | 3% | 3% | 0% | 7% | 22% | 27% | 0% | 0%
6 | CC(=O)c1c(C)c2cnc(Nc3ccn(C)n3)nc2n(C2CCCC2)c1=O | 0% | 0% | 0% | 3% | 0% | 100% | 0% | 0% | 0% | 64%
7 | CC(C)c1cc(-c2ccc3c(N)n[nH]c3c2)nc(N)n1 [GSK2250882] | 0% | 9% | 6% | 25% | 2% | 0% | 0% | 0% | 4% | 21%
8 | O=C1NC(=O)C(c2ccc(Cl)cc2)=C1Nc1cccc(Cl)c1 [SB-317651] | 16% | 8% | 0% | 18% | 18% | 0% | 17% | 0% | 16% | 16%
9 | CNc1cc(-c2ccc3c(N)n[nH]c3c2)nc(N)n1 [GSK2224810] | 0% | 18% | 17% | 37% | 16% | 0% | 28% | 0% | 13% | 29%
10 | COC(=O)c1cccc(NC(=O)NC2CCN(c3ccnc(Nc4ccc(F)cc4)n3)C2)c1 (stereo not shown) [GSK1379725] | 0% | 0% | 0% | 0% | 0% | 0% | 12% | 0% | 0% | 0%
11 | NS(=O)(=O)c1cccc(N/C=C2\C(=O)Nc3ccc(S(=O)(=O)Cc4c(Cl)cccc4Cl)cc32)c1 [GSK398099] | 0% | 100% | 1% | 21% | 38% | 10% | 0% | 0% | 0% | 52%
12 | COC(=O)C(NC(=O)NC1CCN(c2ccnc(Nc3ccc(F)cc3)n2)C1)c1ccccc1 (stereo not shown) [GSK1379712] | 0% | 15% | 0% | 25% | 17% | 12% | 0% | 0% | 39% | 0%
13 | COc1ccc(Nc2nccc(N3CCC(NC(=O)c4cc5ccccc5s4)C3)n2)cc1 (stereo not shown) [GSK1379738] | 0% | 0% | 0% | 25% | 14% | 0% | 0% | 80% | 23% | 28%
14 | CCn1c(-c2c(N)noc2C)nc2cnccc21 [SB-737856] | 14% | 0% | 0% | 0% | 5% | 30% | 0% | 0% | 0% | 41%
15 | CNc1nc(-c2ccc3c(N)n[nH]c3c2)cc(N2C[C@@H](C(=O)Nc3ccccc3)CC[C@H]2C)n1 [GSK2298859] | 0% | 11% | 30% | 43% | 53% | 11% | 76% | 6% | 8% | 11%
16 | COC(=O)c1cccc(NC(=O)NC2CCN(c3ccnc(Nc4ccc(OC)cc4)n3)C2)c1 (stereo not shown) [GSK1379746] | 0% | 0% | 0% | 0% | 8% | 0% | 0% | 11% | 46% | 35%

Row | SMILES | %Inh (CTK) | %Inh (DAPK1) | %Inh (DAPK2) | %Inh (DAPK3) | %Inh (DCAMKL1) | %Inh (DCAMKL2) | %Inh (DCAMKL3) | %Inh (DDR1) | %Inh (DDR2) | %Inh (DLK)
17 | O=c1cc(N2CCOCC2)nc2n(Cc3cccc(Cl)c3Cl)c3ccccc3n12 [GSK2299009] | 0% | 13% | 0% | 11% | 12% | 7% | 10% | 22% | 0% | 0%
18 | Cc1ccc(NC(=O)Nc2ccccc2)cc1-c1ccc(C(=O)Nc2ccncc2)cc1 [GSK1398471] | 0% | 3% | 3% | 9% | 10% | 0% | 24% | 95% | 38% | 9%
19 | Fc1ccc(-c2nn3cccc(F)c3c2-c2ccncc2)cc1 [GW475620] | 0% | 0% | 0% | 5% | 0% | 0% | 10% | 47% | 39% | 15%
20 | COc1ccc(Nc2nccc(N3CCC(NC(=O)C(C)c4ccc(Cl)cc4)C3)n2)cc1 (stereo not shown) [GSK1379735] | 4% | 0% | 0% | 0% | 0% | 6% | 29% | 28% | 16% | 13%
21 | Cl.Cl.Cl.N#Cc1ccc(CCNc2nccc(-c3cccc(CN4CCNCC4)c3)n2)cc1 [GSK2137462] | 2% | 28% | 19% | 75% | 14% | 0% | 0% | 0% | 0% | 0%
22 | Nc1ncnc2occ(-c3ccc4c(c3)CCN4C(=O)Cc3cc(F)ccc3F)c12 [GSK2645446] | 0% | 0% | 0% | 0% | 10% | 0% | 0% | 0% | 25% | 8%
23 | CSc1ccc(-c2nc3n(c2-c2ccncc2)CCC3)cc1 [SKF-105561] | 21% | 29% | 0% | 0% | 3% | 0% | 21% | 75% | 60% | 0%
24 | CCn1c(-c2ccccc2)nc2cnccc21 [SB-733416] | 6% | 0% | 0% | 18% | 15% | 1% | 33% | 16% | 13% | 16%
25 | Nc1nccc(-c2c(-c3ccc(F)cc3)ncn2C2CCN(Cc3ccccc3)CC2)n1 [SB-219980] | 11% | 0% | 0% | 0% | 0% | 0% | 13% | 86% | 74% | 0%
26 | Cc1ccc(NC(=O)Nc2ccc(Cl)cc2)cc1-c1ccc(C(=O)Nc2ccncc2)cc1 [GSK1398472] | 0% | 16% | 0% | 15% | 18% | 0% | 0% | 99.8% | 64% | 0%
27 | Cc1ccc(NC(=O)Nc2ccccc2F)cc1-c1ccc(C(=O)Nc2ccncc2)cc1 [GSK1398477] | 0% | 0% | 17% | 0% | 0% | 40% | 26% | 97% | 55% | 0%
28 | CCCCc1nn2ncccc2c1-c1ccnc(NC2CC2)n1 [GW684374] | 0% | 20% | 0% | 12% | 0% | 0% | 0% | 67% | 23% | 35%
29 | CS(=O)(=O)CCNCc1nc(-c2ccc3ncnc(Nc4ccc(OCc5ccccc5)c(Cl)c4)c3c2)cs1.Cl [GW582764] | 0% | 0% | 0% | 0% | 13% | 0% | 6% | 99.8% | 40% | 50%
30 | Cc1nccc(-c2c(-c3ccc(F)cc3)ncn2CCCN2CCOCC2)n1.Cl [SB-282975] | 0% | 0% | 99.3% | 0% | 0% | 2% | 3% | 0% | 0% | 0%
31 | CC[C@@H]1CO[C@H](C(=O)Nc2ccccc2)CN1c1cc(-c2ccc3c(N)n[nH]c3c2)nc(NC)n1 [GSK2376236] | 0% | 17% | 37% | 47% | 2% | 0% | 90% | 0% | 11% | 0%
